Laboratory results reported in the supplement of paper PMC10849652.
Targets with a hit are over-represented here; the source holds about 8,800 in all. About 0.5% of all pairs of compound and target were hits. A number with no mark means an inactive call.

What was measured:
Assay in all cases: log2 fold change, soluble protein after heating vs DMSO (PISA); higher = thermal stabilisation; K562 lysate, 10 uM; active = over 0.2 and 3.5 SD of the protein, either way, in both replicates (recomputed)
nilotinib = compound: Cc1cn(-c2cc(NC(=O)c3ccc(C)c(Nc4nccc(-c5cccnc5)n4)c3)cc(C(F)(F)F)c2)cn1 [nilotinib]
Outline: (§1)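 Quantification was by TMTpro 16plex LC-MS/MS with equalised channel sums, applied to the supernatant after 21,000xg for 90 min. Samples were crude K562 extract at 1 mg/mL protein in PBS pH 7.4 with 1 mM MgCl2, treated with 10 μM compound for 30 min, heated for 3 min across 48°C-58°C, pooled and brought to 0.5% NP-40 at 4°C. Values are log-two fold changes in thermal stability relative to solvent controls, from duplicates.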

[1] = compound: Cc1nc(Nc2n[nH]c3c2CN(C(=O)N[C@H](CN(C)C)c2ccccc2)C3(C)C)c2sccc2n1
Outline: as §1

dasatinib = compound: Cc1nc(Nc2ncc(C(=O)Nc3c(C)cccc3Cl)s2)cc(N2CCN(CCO)CC2)n1 [dasatinib]
Outline: as §1

[2] = compound: Cc1ncc(-c2ccnc(Nc3ccc(S(C)(=O)=O)cc3)n2)n1C(C)C
Outline: as §1

[3] = compound: Cn1cc(-c2ccc3c(c2)CCN3C(=O)Cc2cccc(C(F)(F)F)c2)c2c(N)ncnc21
Outline: as §1

quisinostat = compound: Cn1cc(CNCC2CCN(c3ncc(C(=O)NO)cn3)CC2)c2ccccc21 [quisinostat]
Outline: as §1

tipifarnib = compound: Cn1cncc1[C@@](N)(c1ccc(Cl)cc1)c1ccc2c(c1)c(-c1cccc(Cl)c1)cc(=O)n2C [tipifarnib]
Outline: as §1

[4] = compound: NC(=O)Nc1cc(-c2cccc(F)c2)sc1C(=O)N[C@H]1CCCNC1
Outline: as §1

[5] = compound: NC(=O)c1cnc(N[C@@H]2CCCC[C@@H]2N)nc1Nc1cccc(-n2nccn2)c1
Outline: as §1

[6] = compound: NC1(c2ccc(-c3nc4ccn5c(=O)[nH]nc5c4cc3-c3ccccc3)cc2)CCC1
Outline: as §1

[7] = compound: NCC(=O)Nc1ccc(-n2nc(C(F)(F)F)cc2-c2ccc3c(ccc4ccccc43)c2)cc1
Outline: as §1

vorinostat = compound: O=C(CCCCCCC(=O)Nc1ccccc1)NO [vorinostat]
Outline: as §1

silmitasertib = compound: O=C(O)c1ccc2c(c1)nc(Nc1cccc(Cl)c1)c1ccncc12 [silmitasertib]
Outline: as §1

[8] = compound: O=C1NC(=O)C(c2cnc3ccccn23)=C1c1cn2c3c(cc(F)cc13)CN(C(=O)N1CCCCC1)CC2
Outline: as §1

entospletinib = compound: c1cn2cc(-c3ccc4cn[nH]c4c3)nc(Nc3ccc(N4CCOCC4)cc3)c2n1 [entospletinib]
Outline: as §1

Sequence of UniProt P09884 (P09884 whole entry, looked up): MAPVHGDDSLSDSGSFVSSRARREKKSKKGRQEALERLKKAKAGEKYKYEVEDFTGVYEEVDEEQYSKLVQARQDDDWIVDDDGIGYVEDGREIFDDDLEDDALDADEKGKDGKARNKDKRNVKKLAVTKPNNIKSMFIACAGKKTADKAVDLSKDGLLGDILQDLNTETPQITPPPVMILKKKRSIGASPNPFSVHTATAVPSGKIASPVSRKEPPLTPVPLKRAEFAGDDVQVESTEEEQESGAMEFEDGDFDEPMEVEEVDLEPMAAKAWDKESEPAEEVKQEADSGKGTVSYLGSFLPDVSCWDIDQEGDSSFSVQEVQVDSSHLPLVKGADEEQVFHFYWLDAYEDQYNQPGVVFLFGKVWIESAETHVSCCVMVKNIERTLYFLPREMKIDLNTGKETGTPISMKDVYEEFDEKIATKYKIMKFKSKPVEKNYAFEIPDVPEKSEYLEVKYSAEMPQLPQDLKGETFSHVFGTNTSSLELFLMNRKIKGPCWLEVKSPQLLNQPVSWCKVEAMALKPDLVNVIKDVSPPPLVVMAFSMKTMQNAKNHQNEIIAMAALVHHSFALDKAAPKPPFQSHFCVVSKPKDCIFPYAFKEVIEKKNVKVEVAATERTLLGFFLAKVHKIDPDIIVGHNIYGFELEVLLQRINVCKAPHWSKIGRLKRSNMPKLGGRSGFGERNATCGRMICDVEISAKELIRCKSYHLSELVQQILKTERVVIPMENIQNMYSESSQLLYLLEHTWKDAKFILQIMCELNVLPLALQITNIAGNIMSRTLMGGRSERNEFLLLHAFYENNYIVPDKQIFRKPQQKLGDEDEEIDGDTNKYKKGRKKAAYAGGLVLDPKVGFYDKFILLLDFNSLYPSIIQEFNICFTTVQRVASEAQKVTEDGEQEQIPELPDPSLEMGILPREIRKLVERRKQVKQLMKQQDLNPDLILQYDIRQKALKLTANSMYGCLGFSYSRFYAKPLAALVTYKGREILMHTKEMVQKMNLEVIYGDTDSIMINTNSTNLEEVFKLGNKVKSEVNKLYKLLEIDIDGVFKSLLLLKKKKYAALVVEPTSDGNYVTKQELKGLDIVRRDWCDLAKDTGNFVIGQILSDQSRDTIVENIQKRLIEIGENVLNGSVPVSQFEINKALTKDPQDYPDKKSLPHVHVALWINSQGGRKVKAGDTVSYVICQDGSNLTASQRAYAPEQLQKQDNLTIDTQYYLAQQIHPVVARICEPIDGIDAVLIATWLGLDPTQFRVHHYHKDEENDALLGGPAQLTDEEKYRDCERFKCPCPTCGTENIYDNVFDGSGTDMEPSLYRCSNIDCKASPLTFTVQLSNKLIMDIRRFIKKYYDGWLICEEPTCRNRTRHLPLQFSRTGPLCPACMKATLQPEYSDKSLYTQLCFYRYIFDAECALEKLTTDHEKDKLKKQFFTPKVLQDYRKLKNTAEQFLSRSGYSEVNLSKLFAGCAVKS
Sequence of UniProt O14744 (O14744 whole entry, looked up): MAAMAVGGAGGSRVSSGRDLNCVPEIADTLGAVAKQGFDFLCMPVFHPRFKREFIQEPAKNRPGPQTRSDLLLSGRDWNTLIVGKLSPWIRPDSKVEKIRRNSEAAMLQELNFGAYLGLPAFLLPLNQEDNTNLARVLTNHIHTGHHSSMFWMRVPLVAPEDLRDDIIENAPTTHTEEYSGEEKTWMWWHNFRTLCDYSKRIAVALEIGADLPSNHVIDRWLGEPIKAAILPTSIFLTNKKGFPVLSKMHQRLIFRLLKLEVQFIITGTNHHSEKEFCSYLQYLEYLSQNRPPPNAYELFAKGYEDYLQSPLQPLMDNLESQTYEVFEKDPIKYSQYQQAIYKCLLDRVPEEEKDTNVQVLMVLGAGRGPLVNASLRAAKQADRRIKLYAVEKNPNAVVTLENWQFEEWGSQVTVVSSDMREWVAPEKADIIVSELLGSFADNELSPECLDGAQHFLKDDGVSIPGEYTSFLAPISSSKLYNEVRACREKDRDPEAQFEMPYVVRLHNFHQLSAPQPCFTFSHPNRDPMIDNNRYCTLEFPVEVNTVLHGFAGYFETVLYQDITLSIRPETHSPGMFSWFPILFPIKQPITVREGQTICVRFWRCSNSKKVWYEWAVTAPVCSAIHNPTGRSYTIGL
Sequence of UniProt O95336 (O95336 whole entry, looked up): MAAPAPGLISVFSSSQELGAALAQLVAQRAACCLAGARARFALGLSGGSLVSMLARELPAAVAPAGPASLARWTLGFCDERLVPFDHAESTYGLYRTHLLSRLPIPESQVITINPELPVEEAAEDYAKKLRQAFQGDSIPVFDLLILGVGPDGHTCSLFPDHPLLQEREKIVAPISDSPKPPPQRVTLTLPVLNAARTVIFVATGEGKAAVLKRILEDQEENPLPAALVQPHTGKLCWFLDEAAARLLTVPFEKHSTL
Sequence of UniProt P07737 (P07737 whole entry, looked up): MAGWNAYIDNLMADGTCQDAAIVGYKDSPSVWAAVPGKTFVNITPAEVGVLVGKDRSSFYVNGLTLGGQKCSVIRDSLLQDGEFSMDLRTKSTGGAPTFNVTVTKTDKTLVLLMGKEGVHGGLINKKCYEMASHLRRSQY
Sequence of UniProt P49643 (P49643 whole entry, looked up): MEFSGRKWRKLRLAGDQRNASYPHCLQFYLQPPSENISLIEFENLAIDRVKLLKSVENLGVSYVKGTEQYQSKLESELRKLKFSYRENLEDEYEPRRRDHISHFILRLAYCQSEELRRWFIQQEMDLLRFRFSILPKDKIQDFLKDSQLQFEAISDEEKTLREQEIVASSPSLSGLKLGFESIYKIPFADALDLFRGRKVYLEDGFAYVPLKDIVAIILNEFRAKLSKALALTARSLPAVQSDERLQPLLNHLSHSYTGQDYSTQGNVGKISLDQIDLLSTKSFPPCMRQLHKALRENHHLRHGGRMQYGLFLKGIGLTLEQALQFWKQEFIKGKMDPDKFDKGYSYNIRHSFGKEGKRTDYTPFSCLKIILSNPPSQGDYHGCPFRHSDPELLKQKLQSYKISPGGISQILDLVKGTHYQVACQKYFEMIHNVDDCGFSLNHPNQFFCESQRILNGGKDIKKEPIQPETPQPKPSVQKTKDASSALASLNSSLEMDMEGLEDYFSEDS
Sequence of UniProt Q9UBF8 (Q9UBF8 whole entry, looked up): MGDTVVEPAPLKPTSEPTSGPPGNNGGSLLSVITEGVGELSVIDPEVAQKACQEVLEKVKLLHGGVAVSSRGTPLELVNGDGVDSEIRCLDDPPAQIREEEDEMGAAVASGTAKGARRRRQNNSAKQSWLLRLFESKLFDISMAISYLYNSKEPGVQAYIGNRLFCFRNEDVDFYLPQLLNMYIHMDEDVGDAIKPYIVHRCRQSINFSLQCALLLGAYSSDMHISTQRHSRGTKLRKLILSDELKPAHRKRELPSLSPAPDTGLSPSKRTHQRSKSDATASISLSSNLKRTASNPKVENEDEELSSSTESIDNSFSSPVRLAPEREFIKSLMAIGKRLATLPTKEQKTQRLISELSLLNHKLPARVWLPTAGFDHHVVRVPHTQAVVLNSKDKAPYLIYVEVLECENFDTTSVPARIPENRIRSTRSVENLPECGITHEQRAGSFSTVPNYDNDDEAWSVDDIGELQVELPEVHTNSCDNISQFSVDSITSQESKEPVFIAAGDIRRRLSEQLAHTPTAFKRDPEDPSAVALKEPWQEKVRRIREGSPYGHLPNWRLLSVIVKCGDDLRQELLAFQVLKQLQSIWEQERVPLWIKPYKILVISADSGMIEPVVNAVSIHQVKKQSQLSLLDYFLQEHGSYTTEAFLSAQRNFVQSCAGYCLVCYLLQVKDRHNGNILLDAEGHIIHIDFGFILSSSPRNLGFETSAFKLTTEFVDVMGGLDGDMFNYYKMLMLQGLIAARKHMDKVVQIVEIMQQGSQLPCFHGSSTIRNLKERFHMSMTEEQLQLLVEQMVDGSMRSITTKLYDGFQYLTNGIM
Sequence of UniProt Q93100 (Q93100 whole entry, looked up): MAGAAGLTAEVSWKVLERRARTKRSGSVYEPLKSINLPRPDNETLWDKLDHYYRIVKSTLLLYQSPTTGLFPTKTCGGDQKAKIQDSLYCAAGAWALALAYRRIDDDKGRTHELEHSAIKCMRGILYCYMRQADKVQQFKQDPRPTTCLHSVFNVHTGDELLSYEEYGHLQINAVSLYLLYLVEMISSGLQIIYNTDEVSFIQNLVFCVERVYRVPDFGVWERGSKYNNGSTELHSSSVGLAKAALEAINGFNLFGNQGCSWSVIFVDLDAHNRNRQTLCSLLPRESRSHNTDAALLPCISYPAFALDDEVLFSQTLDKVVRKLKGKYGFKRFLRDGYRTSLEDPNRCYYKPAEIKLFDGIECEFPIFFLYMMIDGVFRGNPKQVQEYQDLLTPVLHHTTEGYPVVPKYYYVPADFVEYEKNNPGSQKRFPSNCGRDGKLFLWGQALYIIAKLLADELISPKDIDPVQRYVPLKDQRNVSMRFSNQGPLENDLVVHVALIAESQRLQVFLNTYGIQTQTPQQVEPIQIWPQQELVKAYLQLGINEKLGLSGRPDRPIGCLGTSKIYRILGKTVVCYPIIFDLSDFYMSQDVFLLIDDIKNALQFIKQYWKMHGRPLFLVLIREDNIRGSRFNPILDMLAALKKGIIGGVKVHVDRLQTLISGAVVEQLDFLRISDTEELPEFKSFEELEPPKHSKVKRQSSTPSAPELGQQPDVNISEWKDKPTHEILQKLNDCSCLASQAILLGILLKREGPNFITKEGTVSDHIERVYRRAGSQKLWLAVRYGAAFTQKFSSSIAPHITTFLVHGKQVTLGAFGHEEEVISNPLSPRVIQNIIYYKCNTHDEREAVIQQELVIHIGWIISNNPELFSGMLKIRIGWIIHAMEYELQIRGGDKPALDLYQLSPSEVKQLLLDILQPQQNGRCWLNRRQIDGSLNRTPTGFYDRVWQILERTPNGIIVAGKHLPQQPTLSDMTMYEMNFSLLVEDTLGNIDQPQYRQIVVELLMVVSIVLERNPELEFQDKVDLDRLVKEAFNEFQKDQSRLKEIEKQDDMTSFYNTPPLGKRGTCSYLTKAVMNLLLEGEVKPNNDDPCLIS

| Target | log2 fold change (nilotinib) | log2 fold change [1] | log2 fold change (dasatinib) | log2 fold change [2] | log2 fold change [3] | log2 fold change (quisinostat) | log2 fold change (tipifarnib) | log2 fold change [4] | log2 fold change [5] | log2 fold change [6] | log2 fold change [7] | log2 fold change (vorinostat) | log2 fold change (silmitasertib) | log2 fold change [8] | log2 fold change (entospletinib) |
| --- | --- | --- | --- | --- | --- | --- | --- | --- | --- | --- | --- | --- | --- | --- | --- |
| PCBP2 isoform 8 (UniProt Q15366) | 0.059 | 0.069 | -0.057 | 0.04 | 0.003 | 0.133 | 0.015 | 0.055 | -0.091 | -0.049 | -0.06 | -0.489 (active) | -0.037 | 0.054 | -0.091 |
| PRC1 (UniProt O43663) | 0.013 | -0.008 | -0.012 | -0.007 | 0.05 | -0.035 | -0.011 | 0.009 | -0.002 | -0.044 | 0.012 | -0.387 (active) | 0.046 | -0.02 | 0.023 |
| PI4KB (UniProt Q9UBF8) | 0.003 | 0.145 | 0.002 | 0.165 | 0.013 | -0.072 | -0.024 | -0.026 | -0.049 | -0.014 | -0.085 | -0.132 | 0.151 | -0.044 | 0.184 |
| PHKB isoform 3 (UniProt Q93100) | -0.007 | 0.121 | -0.023 | 0.001 | 0.008 | -0.063 | -0.035 | 0.28 (active) | 0.004 | -0.058 | -0.023 | -0.288 (active) | 0.07 | 0.016 | 0.023 |
| PRKAR2B (UniProt P31323) | 0.023 | -0.078 | -0.104 | 0.013 | 0.031 | 0.073 | 0.019 | -0.1 | -0.028 | 0.013 | 0.014 | -0.093 | 0.009 | 0.025 | -0.055 |
| POLR2M (UniProt P0CAP2) | -0.033 | -0.014 | -0.032 | 0.012 | -0.056 | -0.015 | 0.007 | 0.012 | 0.002 | 0.014 | 0.034 | 0 | -0.029 | -0.027 | 0.076 |
| POLA1 (UniProt P09884) | -0.022 | -0.01 | 0.011 | 0.017 | 0.009 | -0.028 | -0.001 | 0.029 | 0.001 | 0.008 | 0.009 | -0.293 (active) | -0.019 | 0.006 | -0.016 |
| PFN1 (UniProt P07737) | -0.002 | 0.002 | 0.022 | -0.008 | -0.006 | 0.008 | 0.03 | -0.018 | -0.018 | 0.014 | -0.006 | 0.083 | -0.004 | -0.014 | 0.006 |
| PDPK1 (UniProt O15530) | -0.093 | 0.314 | -0.014 | -0.093 | 0 | -0.094 | -0.011 | 0.619 (active) | 0.019 | -0.059 | -0.056 | -0.246 | 0.09 | 0.004 | -0.007 |
| PRIM2 (UniProt P49643) | 0.052 | 0.007 | -0.038 | -0.012 | 0.02 | -0.027 | -0.037 | 0.018 | -0.001 | -0.021 | -0.008 | -0.296 (active) | 0.09 | 0 | 0.003 |
| PIK3CB (UniProt P42338) | 0.015 | 0.021 | -0.072 | 0.094 | 0.055 | -0.05 | -0.032 | 0.053 | 0.015 | 0.44 (active) | -0.041 | -0.395 | 0.321 | -0.046 | 0.038 |
| PRMT5 (UniProt O14744) | 0 | 0.005 | 0.094 | -0.024 | -0.028 | -0.027 | 0 | 0.035 | -0.015 | -0.019 | 0.012 | 0.013 | -0.037 | 0.001 | 0.013 |
| PDIA4 (UniProt P13667) | 0.008 | -0.006 | 0.006 | 0.014 | 0.004 | 0.154 | 0.029 | -0.004 | -0.02 | 0.008 | 0.001 | 0.119 | -0.011 | 0.021 | 0.004 |
| PGLS (UniProt O95336) | 0.008 | -0.021 | 0.001 | 0.168 | 0.022 | 0.017 | -0.013 | -0.017 | -0.073 | 0.014 | -0.08 | 0.079 | -0.034 | 0.072 | 0.003 |
| PKP3 isoform 2 (UniProt Q9Y446) | -0.034 | -0.021 | 0 | -0.039 | -0.001 | -0.012 | 0.007 | -0.051 | -0.021 | 0.02 | -0.021 | -0.286 (active) | -0.043 | -0.063 | 0.002 |
| PCF11 (UniProt O94913) | -0.003 | -0.001 | -0.042 | 0.023 | -0.017 | -0.004 | -0.029 | 0.019 | -0.013 | -0.012 | 0.043 | -0.339 (active) | -0.023 | -0.001 | 0.016 |
| PIAS2 (UniProt O75928) | -0.019 | -0.005 | -0.097 | 0.068 | -0.026 | 0.061 | -0.086 | 0.004 | – | 0.025 | 0.469 (active) | -0.334 (active) | -0.091 | -0.054 | 0.01 |
